Screens as filed in PubChem.
Compounds with a hit are over-represented: about 4% of the library has one in this group of screens.
MazF activator – activators of E. coli MazEF toxin-antitoxin RNase, primary screen, biochemical, fluorescence, uHTS; Endoribonuclease toxin MazF (Escherichia coli (strain K12)), P0AE70; 350,000 compounds, 0.32% hits; activation, % at 20 µM; FAM/BHQ RNA-DNA oligo cleavage fluorescence, 5 h; in the data active = activation above about 50%
Target sequence (P0AE70 whole entry, looked up): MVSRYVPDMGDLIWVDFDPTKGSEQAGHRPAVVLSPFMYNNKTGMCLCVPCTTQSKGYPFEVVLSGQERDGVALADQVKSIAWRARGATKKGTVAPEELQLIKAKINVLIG
FBA Mtb inh – Mtb FBA enzyme inhibitors, primary screen, biochemical, fluorescence, strain H37Rv; Fructose-bisphosphate aldolase (Mycobacterium tuberculosis (strain ATCC 25618 / H37Rv)), …; purified M. tuberculosis FBA, fluorescence read-out; inhibition, % at 1 µM; 360,000 compounds, 2.3% hits;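 note: 0% = vehicle and 100% = reference inhibitor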
Target sequence (P9WQA3 whole entry, looked up): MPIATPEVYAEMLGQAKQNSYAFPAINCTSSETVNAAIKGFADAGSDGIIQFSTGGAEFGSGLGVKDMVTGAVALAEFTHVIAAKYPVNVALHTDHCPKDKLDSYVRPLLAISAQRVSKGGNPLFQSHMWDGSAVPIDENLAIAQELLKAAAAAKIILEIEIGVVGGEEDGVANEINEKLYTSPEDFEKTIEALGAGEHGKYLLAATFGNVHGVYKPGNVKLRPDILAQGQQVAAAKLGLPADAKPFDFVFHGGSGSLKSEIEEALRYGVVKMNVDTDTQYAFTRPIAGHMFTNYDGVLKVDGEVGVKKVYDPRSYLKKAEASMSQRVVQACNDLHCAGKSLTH
CCHFV vOTU inh – CCHFV vOTU protease inhibitors, primary screen, biochemical, Pep-AMC substrate, fluorescence | 370,000 compounds, 0.55% hits | AID 651958, 2012 | inhibition, % at 11.5 µM | Crimean-Congo hemorrhagic fever virus L polyprotein viral ovarian tumor (vOTU) protease …; in the data active = inhibition above about 30%; note: 0% = vehicle wells with enzyme and 100% = no enzyme wells
GDH-TPI counter-1 – GDH-TPI coupling enzyme inhibitors, primary screen, artefact control for M. tuberculosis FBA inhibitor project, biochemical, absorbance, full deck; GDH-TPI coupled enzyme counterscreen, NADH absorbance; inhibition, % at 4.8 µM; 360,000 compounds, 1.2% hits; AID 588335, 2011; in the data active = inhibition above about 30%;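 note: 0% = DMSO wells and 100% = wells lacking the enzyme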
Mtb betalactam – beta-lactam sensitization of Mtb H37Rv, H37Rv; M. tuberculosis H37Rv growth with meropenem, percent inhibition; inhibition, % at 25 µM; 330,000 compounds, 0.27% hits; call rule not given here;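 note: growth measured after seven days incubation then overnight dye step; 0% = bacteria only wells and 100% = bacteria with antibiotic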
Mtb FBA confirm – M. tuberculosis aldolase blockers, biochemical, fluorescence, strain H37Rv, confirmation; 5,600 compounds, 78% hits; purified M. tuberculosis FBA, fluorescence read-out; inhibition, % at 1 µM; shares compounds with FBA Mtb inh;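 note: 0% = vehicle wells and 100% = reference inhibitor wells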
GDH-TPI counter-2 – GDH-TPI coupling enzyme inhibitors, artefact control for M. tuberculosis FBA inhibitor project, biochemical, fluorescence, high throughput. GDH-TPI coupled enzyme counterscreen. shares compounds with FBA Mtb inh. inhibition, % at 1 µM. 5,600 compounds, 81% hits; in the data active = inhibition above about 10%
Active calls of the source: *; . = no result shown; + = active, no number. Cut-off read from the data, not from the text of the source, unless noted: active = inhibition above about 27%; inactive = the rest.

SMILES | MazF activator | FBA Mtb inh | CCHFV vOTU inh | GDH-TPI counter-1 | Mtb betalactam | Mtb FBA confirm | GDH-TPI counter-2
COc1ccc(CCNc2c3ccccc3nc3ccccc23)cc1OC | 19 | 55* | -48 | 21 | -8 | + | +
COCCNc1oc(/C=C/c2cccc(OC)c2)nc1S(=O)(=O)c1ccccc1 | 10 | 47* | -4 | 32* | . | 123* | 89*
CCCCCc1c(O)c2ccccc2[nH]c1=O | 6 | 29* | -4 | 15 | 8 | 62* | 51*
Cn1c(NCCCO)nc2c(c1=O)C1(CCCCC1)Cc1ccccc1-2 | -5 | 65* | -71 | 15 | 1 | 122* | 85*
Cc1ccc(C(=O)Nc2sc3c(c2C(=O)O)CCCCC3)o1 | 3 | 17 | 26 | 21 | 1 | . | .
CN(C)CCCNC(=O)C[C@H]1C[C@H](C(=O)N2CCOCC2)[C@@]2(C)c3[nH]c4cc(-c5ccco5)ccc4c3CCN2C1=O | 7 | 33* | -25 | 12 | . | 135* | 110*
COc1cccc2sc3ccc(NCCC4CCCN4C)cc3c(=O)c12 (stereo not given) | -15 | 1 | -2 | 12 | -9 | . | .
Cc1ccc(S(=O)(=O)Cc2cn3cccnc3n2)cc1 | 10 | 92* | -51 | 1 | . | 50* | 32*
COc1ccccc1CNC(=O)C(=O)NCC1CCCN1S(=O)(=O)c1cccs1 (stereo not given) | -1 | -4 | -10 | 7 | 0 | . | .
c1ccc2c(NCCc3c[nH]c4ccccc34)c3ccccc3nc2c1 | -2 | 39* | -20 | 11 | 98 | 116* | 95*
CC1(C)Oc2ccc3ccc(=O)oc3c2C[C@H]1O | 2 | 88* | -45 | 16 | -2 | 149* | 113*
COC(=O)[C@]12C[C@H](CC(=O)NCc3ccc(OC)c(OC)c3)C(=O)N(Cc3ccccc3)C1=C[C@H](C(C)(C)C)O[C@@H]2C | . | . | 13 | . | . | . | .
Cc1ccc(Cn2cc(CN(C(C)(C)C)S(=O)(=O)c3ccc(F)cc3Br)nn2)cc1 | . | . | 7 | . | . | . | .
CN(Cc1ccc(Cl)cc1)C(=O)c1ccc2ccccc2n1 | -20 | 3 | 16 | -5 | 3 | . | .
COc1ccc(CN(C)C(C#Cc2ccccc2)Cc2ccccc2)c(OC)c1 (stereo not given) | . | . | 4 | . | . | . | .
CC1=NN(c2ccccc2)C(=O)C1=Cc1ccccc1 | 0 | -2 | 17 | 1 | . | . | .
COc1cc(CC(=O)N2C[C@H]3C[C@@H](C2)c2cccc(=O)n2C3)cc(OC)c1OC | -1 | 0 | 4 | 6 | -3 | . | .
CC(C)(C)C(=O)N1CCC[C@]2(CC[C@H](CCC#N)O2)C1 | . | . | -3 | . | . | . | .
CCCCCC(=O)NC(NC(=S)N1CCOCC1)C(Cl)(Cl)Cl (stereo not given) | -8 | 0 | 4 | 13 | -7 | . | .
CCOC(=O)[C@]12CCCCC/C=C\1N(Cc1ccc(OC)cc1)C(=O)[C@H]2CC(=O)NCc1ccc(OC)c(OC)c1 | . | . | 10 | . | . | . | .
N#CC1=C(S)N(c2ccccc2)C(c2ccc(-c3cc(Cl)ccc3Cl)o2)NC1=O (stereo not given) | 1 | -4 | 10 | 12 | 43 | . | .
O=C(O)CC1S/C(=N/N=C/c2ccc(-c3ccc(Cl)c([N+](=O)[O-])c3)o2)NC1=O (stereo not given) | -5 | -2 | 6 | 17 | 1 | . | .
Cc1cc(=O)oc2cc(OCC(=O)c3ccccc3)ccc12 | 5 | 5 | -4 | 9 | 3 | . | .
COc1cc(OC)cc(-c2c(C#Cc3ccsc3)c3cc(-c4cc(OC)c(OC)c(OC)c4)ccc3n2C)c1 | -13 | 47* | -4 | 14 | -5 | 6 | 3
COc1cc(C(=O)NNC(=O)c2ccccc2Br)ccc1OCC(=O)N1CCOCC1 | 4 | 1 | -4 | 6 | 1 | . | .
SMILES | MazF activator | FBA Mtb inh | CCHFV vOTU inh | GDH-TPI counter-1 | Mtb betalactam | Mtb FBA confirm | GDH-TPI counter-2
COc1ccc(S[C@]2(C(=O)N3CCOCC3)CC(=O)N(c3ccsc3)[C@@H]2c2ccc(OC)cc2)cc1 | . | . | -1 | . | . | . | .
COc1cc2sc(-c3ccc(S(C)(=O)=O)cc3)c(C#CCO)c2cc1OC | 12 | 54* | -13 | 27 | -3 | 112* | 87*
O=C(CSc1nnc(SCc2cccc3ccccc23)s1)Nc1ccc(Oc2ccccc2)cc1 | . | . | 7 | . | . | . | .
CC[N+]1(C)CCC(O)(c2ccc(OC)cc2)C(C(=O)c2ccc(OC)cc2)C1 (stereo not given) | 4 | 0 | -7 | -3 | . | . | .
Cc1nc(-c2cccc3ccccc23)ccc1C(=O)O | -6 | 41* | -8 | 8 | 1 | 75* | 67*
CC1CCCCN1C(=S)Nc1ccc2nc3n(c(=O)c2c1)CCCCC3 (stereo not given) | 2 | 30* | -20 | 5 | -3 | 45* | 39*
COCCNC(=O)/C(C#N)=C/c1ccc(OCc2ccccc2)cc1 | -3 | -1 | -6 | 17 | 1 | . | .
CCC(C)NC(=S)Nc1ccc2nc(N3CCN(CC)CC3)cc(C)c2c1 (stereo not given) | 7 | 14 | -11 | 4 | -2 | . | .
CC(=O)COc1nc2c(c(-c3ccco3)c1C#N)CCc1ccccc1-2 | -11 | . | . | . | 12 | . | .
Cc1cc(=O)oc2cc(OCC(=O)NCC3CCC(C(=O)O)CC3)ccc12 (stereo not given) | -20 | 15 | -10 | -3 | -5 | . | .
C=CCNC(=O)c1c(N)n(CCN2CCOCC2)c2nc3ccccc3nc12 | 11 | 51* | -66 | 19 | 4 | 38* | 27*
COc1ccc(-c2ccc(-c3noc(C(C)C)n3)c(OC)n2)cc1 | 0 | 108* | -38 | 25 | 99 | 135* | 107*
COc1cc(-c2ccc3cc(OC)c(OC)c(OC)c3c2)cc(OC)c1OC | 5 | 45* | 5 | 1 | . | 8 | 6
CCc1ccc(NC(=O)NCC2CCN(c3ccc(OC)cc3)C2)cc1 (stereo not given) | 5 | 1 | 5 | 9 | 1 | . | .
Fc1ccc2nc(Nc3nc4c(F)cccc4s3)sc2c1 | 8 | 35* | 12 | 16 | 4 | 1 | -3
Cc1ccc2nc(SC(C)C(=O)Nc3cccc([N+](=O)[O-])c3)[nH]c2c1 (stereo not given) | -1 | 0 | -11 | 12 | 14 | . | .
COC(=O)c1ccc2c(=O)sc(N3CCC(C(N)=O)CC3)nc2c1 | -50 | 40* | -59 | -2 | -2 | 72* | 61*
O=C(COC(=O)Cc1n[nH]c(=O)c2ccccc12)Nc1ccc(Cl)cn1 | 1 | 0 | 3 | 0 | -4 | . | .
CCN(CC)CCCNC(=O)c1oc2ccc3c(c2c1C)C(O)CC(C)(C)O3 (stereo not given) | 4 | 44* | -14 | 14 | -5 | 55* | 43*
